# “And” between values parts separate entries of the source, which are not always exact repeats. Equal values may be shown once. About 83,000 compounds went through this panel and 20% of them were active in at least one assay; those are over-represented in the sample as a whole.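 Treatment: one concentration, 48 hours, 96-well format. Scoring: percent growth, with anything below 10 considered active.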 The source made the active and inactive calls.
# Columns and labels:
# Assay in all cases: NCI-60 one-dose screen, 48 h (100 = growth as untreated, 0 = no growth, -100 = all killed)
# Settings in all cases: 10 µM
# NCI-H23 lung = tested on: NCI-H23 lung
# NCI-H522 lung = tested on: NCI-H522 lung
# MDA-MB-231 breast = tested on: MDA-MB-231 breast
# M14 melanoma = tested on: M14 melanoma
# SK-MEL-5 melanoma = tested on: SK-MEL-5 melanoma
# UACC-62 melanoma = tested on: UACC-62 melanoma
# MOLT-4 leukemia = tested on: MOLT-4 leukemia
# SR leukemia = tested on: SR leukemia
# OVCAR-8 ovarian = tested on: OVCAR-8 ovarian
# OVCAR-5 ovarian = tested on: OVCAR-5 ovarian
# OVCAR-4 ovarian = tested on: OVCAR-4 ovarian
# SK-OV-3 ovarian = tested on: SK-OV-3 ovarian
# IGROV1 ovarian = tested on: IGROV1 ovarian
# HS 578T breast = tested on: HS 578T breast
# NCI/ADR-RES ovarian = tested on: NCI/ADR-RES ovarian
# T-47D breast = tested on: T-47D breast
# SW-620 colon = tested on: SW-620 colon
# MCF7 breast = tested on: MCF7 breast
# HCT-116 colon = tested on: HCT-116 colon
# KM12 colon = tested on: KM12 colon
SMILES,growth (NCI-H23 lung),growth (NCI-H522 lung),growth (MDA-MB-231 breast),growth (M14 melanoma),growth (SK-MEL-5 melanoma),growth (UACC-62 melanoma),growth (MOLT-4 leukemia),growth (SR leukemia),growth (OVCAR-8 ovarian),growth (OVCAR-5 ovarian),growth (OVCAR-4 ovarian),growth (SK-OV-3 ovarian),growth (IGROV1 ovarian),growth (HS 578T breast),growth (NCI/ADR-RES ovarian),growth (T-47D breast),growth (SW-620 colon),growth (MCF7 breast),growth (HCT-116 colon),growth (KM12 colon)
CC1=C2C(=C[C@@](C)(COC(=O)c3ccc(S(=O)(=O)F)cc3)[C@@H]2OC(=O)c2ccc(S(=O)(=O)F)cc2)C(=O)[C@](C)(O)C12CC2,-21.4% (active),-52% (active),1.44% (active),-46.3% (active),-96.9% (active),-38.7% (active),23.4% (inactive),16.3% (inactive),5.91% (active),4.81% (active),-9.11% (active),-9.96% (active),0.149% (active),33.4% (inactive),9.12% (active),-20% (active),-3.99% (active),6.34% (active),0.583% (active),28.2% (inactive)
O=C(CCCc1ccc(N(CCCl)CCCl)cc1)OCc1ccccc1,89.3% (inactive),84.3% (inactive),103% (inactive),95.1% (inactive),93.7% (inactive),77.8% (inactive),76.7% (inactive),42.2% (inactive),89.7% (inactive),117% (inactive),105% (inactive),108% (inactive),87.8% (inactive),114% (inactive),93.9% (inactive),75.6% (inactive),91.1% (inactive),81.8% (inactive),92.7% (inactive),99.7% (inactive)
CC1=C2C(=C[C@@](C)(C=O)[C@@H]2O)C(=O)[C@](C)(O)C12CC2,-24% (active),12.9% (inactive),14% (inactive),2% (active),-79.5% (active),-48.5% (active),16.5% (inactive),14.5% (inactive),14.1% (inactive),6.05% (active),19.3% (inactive),11.1% (inactive),9.24% (active),33.5% (inactive),1.41% (active),11.7% (inactive),10.1% (inactive),3.05% (active),6.13% (active),27.4% (inactive)
C/C=C/CC(C)C(O)[C@H](NC(=O)[C@@H]1CCCN1C(=O)C(C)(C)NC(=O)CCCCCCCCC)C(=O)NC(C)(C)C(=O)N[C@@H](CCC(N)=O)C(=O)N[C@H](CCC(N)=O)C(=O)NC(C)(C)C(=O)NC(C)(C)C(=O)N[C@@H](CCC(N)=O)C(=O)N[C@H](CC(C)C)C(=O)N[C@H](CO)CC(C)C (stereo not given in full),37.1% (inactive) and -16.1% (active),-41.2% (active) and -62.8% (active),6.89% (active) and -91.8% (active),-31.6% (active) and -53.6% (active),-93.3% (active) and -92.8% (active),-0.972% (active) and -81.2% (active),-48.2% (active) and -23.8% (active),-57.3% (active) and 12.2% (inactive),16.4% (inactive) and 4.24% (active),50.4% (inactive) and -66.8% (active),60% (inactive) and 47.2% (inactive),61.8% (inactive) and 50.9% (inactive),30.5% (inactive) and 5.27% (active),-36.6% (active) and -60.1% (active),51.1% (inactive) and 4.23% (active),24.8% (inactive) and 10.8% (inactive),33.1% (inactive) and 15.3% (inactive),2.98% (active) and -45.1% (active),13.1% (inactive) and 6.15% (active),-75.9% (active) and -59% (active)
C[C@@H]1CCC/C=C/[C@H]2C[C@@H](O)C[C@@H]2[C@@H](O)/C=C/C(=O)O1,5.85% (active),-26.3% (active),-62.2% (active),6.74% (active),-92.8% (active),25.9% (inactive),1.42% (active),1.7% (active),3.04% (active),30.5% (inactive),22.1% (inactive),8.48% (active),5.5% (active),42% (inactive),9.17% (active),7.4% (active),10.3% (inactive),10.8% (inactive),-1.47% (active),14.9% (inactive)
CC1=C2C(=O)[C@](C)(CO)C=C2C(=O)[C@](C)(O)C12CC2,-14.8% (active),-34.7% (active),24.6% (inactive),22.3% (inactive),24.2% (inactive),7.31% (active),27.3% (inactive),12.8% (inactive),33% (inactive),10.2% (inactive),44.4% (inactive),24.2% (inactive),18.9% (inactive),80.4% (inactive),5.56% (active),6.69% (active),9.68% (active),1.34% (active),5.03% (active),31.9% (inactive)
CC1=C2C(=C[C@@](C)(COS(C)(=O)=O)[C@@H]2O)C(=O)[C@](C)(O)C12CC2,-18.5% (active),-6.78% (active),8.84% (active),-8.82% (active),-18% (active),-67.1% (active),10.4% (inactive),2.86% (active),12.5% (inactive),1.82% (active),-0.135% (active),-13.9% (active),8.2% (active),-9.58% (active),0.993% (active),-0.976% (active),11.7% (inactive),3.13% (active),4.67% (active),-3.28% (active)
C=C1[C@@H](C)C2[C@H](Cc3ccccc3)NC(=O)[C@]23[C@H](OC(C)=O)/C=C/[C@@](C)(O)C(=O)[C@@H](C)C/C=C/[C@H]3[C@@H]1O (stereo not given in full),69.8% (inactive),22.3% (inactive),33% (inactive),51.3% (inactive),33.5% (inactive),84.5% (inactive),62.3% (inactive),43.2% (inactive),74.6% (inactive),96.1% (inactive),34.7% (inactive),15.1% (inactive),8.46% (active),9.13% (active),98.5% (inactive),81.6% (inactive),77.2% (inactive),23.3% (inactive),44.4% (inactive),62.7% (inactive)
CC1=C(CN(O)C(N)=O)C2=C(C)C3(CC3)[C@](C)(O)C(=O)C2=C1,10.7% (inactive),-7.03% (active),12.4% (inactive),-55.4% (active),85.8% (inactive),14.4% (inactive),76.2% (inactive),-4.72% (active),6.82% (active),10.3% (inactive),13.7% (inactive),14.7% (inactive),29% (inactive),33.7% (inactive),15.9% (inactive),6.89% (active),8.93% (active),3.76% (active),7.48% (active),-1.93% (active)
C[C@@H]1C[C@H]2C(=O)O[C@@H](C)C(NC(=O)[C@H](Cc3cc(F)cc(F)c3)NC(=O)Nc3ccc(OS(=O)(=O)F)cc3)C(=O)N3CCC[C@H]3C(=O)N3CCO[C@H](C)[C@H]3C(=O)N[C@@H](CO)C(=O)N2C1 (stereo not given in full),36.1% (inactive),20.3% (inactive),32% (inactive),23.6% (inactive),-6.32% (active),23.5% (inactive),43.8% (inactive),25.3% (inactive),23.6% (inactive),33.4% (inactive),26.2% (inactive),18.7% (inactive),47.4% (inactive),40.2% (inactive),99.2% (inactive),33% (inactive),39% (inactive),16.8% (inactive),9.86% (active),37.8% (inactive)
N#Cc1c(-n2c(Br)c(Br)c3cc(Br)ccc32)[nH]c2c(Br)cc(Br)cc12,-36.4% (active),-14.8% (active),-2.11% (active),-32.4% (active),-76.8% (active),-30.8% (active),2.02% (active),0.987% (active),1.23% (active),33% (inactive),20.4% (inactive),-44.3% (active),25.4% (inactive),-6.84% (active),-2.1% (active),-13% (active),4.15% (active),-13.6% (active),-66.1% (active),-19.4% (active)
C/C=C/CC(C)C(O)[C@H](NC(=O)[C@@H]1CCCN1C(=O)C(C)(C)NC(=O)CCCCCCC)C(=O)N[C@@](C)(CC)C(=O)N[C@@H](CCC(N)=O)C(=O)N[C@H](CCC(N)=O)C(=O)NC(C)(C)C(=O)NC(C)(C)C(=O)N[C@@H](CCC(N)=O)C(=O)N[C@H](CC(C)C)C(=O)N[C@H](CO)CC(C)C (stereo not given in full),16.4% (inactive),103% (inactive) and -8.57% (active),108% (inactive) and -6.87% (active),103% (inactive) and 25.1% (inactive),100% (inactive) and -65.7% (active),103% (inactive) and 19.2% (inactive),101% (inactive) and -32.4% (active),92.9% (inactive) and 0.907% (active),106% (inactive) and 24.6% (inactive),114% (inactive) and 40% (inactive),108% (inactive) and 44.5% (inactive),101% (inactive) and 52.6% (inactive),113% (inactive) and 46.4% (inactive),110% (inactive) and -10.8% (active),106% (inactive) and 48.9% (inactive),102% (inactive) and 7.2% (active),103% (inactive) and 31.6% (inactive),93.3% (inactive) and 4.76% (active),108% (inactive) and 25.3% (inactive),119% (inactive) and -53% (active)

# — PubChem BioAssay (NCI)
